Results with a measured potency or affinity are listed apart. Active and inactive are the calls of the source.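 Rule for the calls: active = CTGF level falls with dose and the fitted half-maximal dose is at most twice the top valid dose; inconclusive = flat fit with 30 to 70% drop, or a poor fit; inactive = the rest.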
assay: CTGF mRNA reduction in DLD1 cells – cell-based, DLD1 colon cancer, RT-qPCR, cherry-pick, dose response (AID 1053122); conditions: DLD1 CTGF mRNA (YAP1 pathway), 24 h; series mostly up to 26 µM; CTGF expression fold change (lower = inhibition): at the top concentration

CTGF expression fold change (lower = inhibition), inactive:
O=C(Nc1ccc(C(F)(F)F)cc1)Nc1ccc2c(c1)[C@H]1C[C@H](CC(=O)N3CCc4ccccc4C3)O[C@@H](CO)[C@H]1O2 0.502 unspecified
CC(C)(C)[S@](=O)N1Cc2cc(C(=O)NCc3ccccn3)nc(-c3cccc(-c4ccccc4F)c3)c2[C@@H]1CCO 0.92 unspecified
O=C(Nc1cccc(F)c1)N1CCCCN2[C@H](C1)[C@H](c1ccc(C#Cc3cccnc3)cc1)[C@@H]2CO 0.636 unspecified
COc1ccccc1C(=O)Nc1ccc2c(c1)C(=O)N(C)C[C@H](OC)[C@@H](C)CN(C(C)=O)[C@@H](C)CO2 0.589 unspecified
O=S(=O)(c1ccccc1)N1CCCCN2[C@H](C1)[C@@H](c1ccc(C#CC3CCCC3)cc1)[C@@H]2CO 0.972 unspecified
C[C@@H]1CC=CC[C@@H](c2cccc(Cl)c2)NC(=O)[C@@H](Cc2ccccc2)N(C)C(=O)c2ccccc2O1 (mixture of isomers) 0.488 unspecified
COc1ccc(S(=O)(=O)Nc2ccc3c(c2)C(=O)N([C@@H](C)CO)C[C@H](C)[C@@H](CN(C)S(=O)(=O)c2ccc(Cl)cc2)OCCCC[C@@H](C)O3)cc1 0.635 unspecified
C[C@H](CO)N1C[C@H](C)[C@H](CN(C)Cc2ccc(Oc3ccccc3)cc2)OCc2ccccc2-c2ccccc2C1=O 0.56 unspecified [at 23.5 µM]
C[C@@H]1CN([C@@H](C)CO)C(=O)c2ccccc2-c2ccccc2CO[C@H]1CN(C)C(=O)Nc1ccc(-c2ccccc2)cc1 0.477 unspecified
Cc1ccc(S(=O)(=O)N2CC[C@H]3[C@H](CO)Nc4ccc(-c5cccc(C(=O)N(C)C)c5)cc4[C@H]32)cc1 0.486 unspecified
CCS(=O)(=O)Nc1ccc2c(c1)C(=O)N(C)[C@H]1CC[C@H](CC(=O)N3CCN(C)CC3)O[C@H]1CO2 0.968 unspecified
O=C(Nc1ccc2c(c1)[C@H]1C[C@@H](CC(=O)N3CCc4ccccc4C3)O[C@H](CO)[C@H]1O2)c1ccc2c(c1)OCO2 0.506 unspecified
C[C@@H]1CN([C@@H](C)CO)C(=O)c2cc(C#Cc3ccccc3)cnc2O[C@@H]1CN(C)C(=O)c1ccccc1 0.83 unspecified
C[C@H](CO)N1C[C@H](C)[C@@H](CN(C)S(=O)(=O)c2ccc([N+](=O)[O-])cc2)OCc2ccccc2-c2c(n(C)c3ccccc23)C1=O 0.751 unspecified
NCC[C@H]1CC[C@@H](NC(=O)NC2CCCCC2)[C@H](CO)O1 0.998 unspecified
CNC[C@H]1Oc2c(NC(=O)Nc3cccc4ccccc34)cccc2C(=O)N([C@H](C)CO)C[C@@H]1C 0.813 unspecified
C[C@@H]1CN([C@@H](C)CO)C(=O)c2ccccc2-c2ccccc2CO[C@H]1CN(C)C(=O)Nc1cccc(C(F)(F)F)c1 0.611 unspecified
COc1ccc(NC(=O)N(C)C[C@H]2Oc3c(NC(=O)CCCCCC(=O)Nc4ccccc4N)cccc3C(=O)N([C@H](C)CO)C[C@@H]2C)cc1 0.828 unspecified [at 23.5 µM]
Cc1ccc(S(=O)(=O)Nc2ccc3c(c2)C(=O)N([C@H](C)CO)C[C@@H](C)[C@H](CN(C)S(=O)(=O)c2cccs2)OCCCC[C@@H](C)O3)cc1 0.627 unspecified
COCC(=O)N1CC(=O)N2[C@H](CO)[C@@H](c3ccc(C#CC4CC4)cc3)[C@H]2C1 0.97 unspecified
Cc1ccc(S(=O)(=O)N2CC[C@@H]3[C@H]2c2cc(-c4cccc(C(=O)N(C)C)c4)ccc2N[C@@H]3CO)cc1 0.672 unspecified [at 23.5 µM]
CC(=O)N1CCCCN2[C@@H](CO)[C@H](c3ccc(-c4ccccc4)cc3)[C@@H]2C1 0.486 unspecified
C[C@H](O)C#Cc1ccc([C@H]2[C@@H](CO)N3CCCCN(C(=O)c4ccc5c(c4)OCO5)C[C@@H]23)cc1 0.846 unspecified [at 23.5 µM]
O=C([C@H]1[C@H](CO)[C@H]2Cn3c(ccc(-c4ccc(F)cc4)c3=O)[C@H]2N1Cc1cocn1)N1CCCCC1 1.02 unspecified
C[C@@H]1CN([C@@H](C)CO)C(=O)c2cc(NC(=O)Nc3ccccc3)ccc2O[C@@H](C)CCCCO[C@@H]1CN(C)C(=O)Nc1ccccc1 0.865 unspecified
COc1ccc2c3c(n(C)c2c1)[C@@H](CO)N(Cc1ccncc1)CC31CN(C(=O)Nc2cccc(F)c2)C1 0.843 unspecified
CN(C)C(=O)c1ccc(-c2cccc(-c3nc(C(=O)NCc4ccccc4)cc4c3[C@@H](CCO)N([S@](=O)C(C)(C)C)C4)c2)cc1 1.62 unspecified
CCCNC(=O)N1[C@H](C#N)[C@@H](c2ccc(C#Cc3cccc(F)c3)cc2)[C@@H]1CO 0.779 unspecified
Cc1cccc(-c2ccc([C@@H]3[C@@H](CO)N4CCCCN(S(=O)(=O)c5ccccc5F)C[C@@H]34)cc2)c1 0.684 unspecified

— PubChem BioAssay AID1053122 (Broad Institute, 2014)
